In the library only some 7.3% were active in any assay of this set; here they are far more common.
Rab9 prom act: Rab9 promoter activation | Huh7 Rab9 promoter-luciferase reporter, luminescence, 24 h | Potency, µM (titrated, usually from 9.22 µM), for inactives: at the top dose activation, negative = inhibition, most hits filed as activators | actives 2.8% (n = 320,000); note: % of control where 0% means no effect; nearly all actives have a fitted effect of over 60% in size
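Using Huh7 cells stably transfected with Rab9 promoter–luciferase, compounds were incubated 24 h at 37 °C, 5% CO2; luciferase luminescence was read 10 min after reagent addition.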
NPC1 promoter act: activators of NPC1 promoter | Huh7 NPC1 promoter luciferase reporter, 24 h | Potency, µM (series often up to 9.22 µM), for the others: top-dose activation, usual class: activators | actives 2.4% (n = 320,000); note: % of control where 0% means no effect; nearly all actives have a fitted effect of over 60% in size
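Compounds in DMSO were transferred onto Huh7 NPC1-luciferase reporter cells pre-incubated 2 h; after 24 h at 37 °C, Amplite reagent was dispensed and luminescence recorded 10 min later.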
FLuc counter: inhibits or activates purified firefly luciferase, miR-21 counter-screen; purified FLuc, Km substrates, luminescence inhibition; Potency, µM (titrated, usually from 57.5 µM), inactives show top-dose activity change, negative = inhibition, actives largely listed as inhibitors; actives 6.9% (n = 360,000);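 note: plate controls were vehicle for no effect and reference inhibitor for full effect; nearly all actives have a fitted effect of over 55% in size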
Target sequence (P08659 whole entry, looked up): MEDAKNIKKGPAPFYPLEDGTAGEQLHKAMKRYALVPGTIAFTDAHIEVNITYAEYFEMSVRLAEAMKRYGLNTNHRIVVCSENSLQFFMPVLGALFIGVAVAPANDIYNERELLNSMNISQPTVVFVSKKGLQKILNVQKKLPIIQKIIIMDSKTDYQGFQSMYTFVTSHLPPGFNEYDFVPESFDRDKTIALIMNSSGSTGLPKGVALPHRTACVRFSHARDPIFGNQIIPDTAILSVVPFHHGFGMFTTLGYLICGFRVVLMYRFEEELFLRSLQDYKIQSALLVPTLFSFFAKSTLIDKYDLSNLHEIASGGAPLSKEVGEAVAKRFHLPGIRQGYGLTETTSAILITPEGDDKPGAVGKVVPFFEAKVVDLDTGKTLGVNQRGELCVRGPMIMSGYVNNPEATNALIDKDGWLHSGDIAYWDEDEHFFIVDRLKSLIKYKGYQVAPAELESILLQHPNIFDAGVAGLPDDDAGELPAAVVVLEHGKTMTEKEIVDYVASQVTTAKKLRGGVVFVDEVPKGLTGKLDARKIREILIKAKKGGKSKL
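Purified P. pyralis luciferase (10nM final) with 10uM D-luciferin and 10uM ATP (Km levels) in 50mM Tris acetate pH 7.5, 10mM Mg acetate, 0.01% Tween-20, 0.05% BSA; qHTS 6-point titration, ~60 µM downward; luminescence read.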
p53 reactivation: restores transcriptional activity of mutant p53 | H1299 p53-A138V BP100-luciferase reporter, luminescence, 24 h | actives 0.063% (n = 320,000) | Potency, µM (titrated, usually from 92.2 µM), without a hit: at the highest dose activity change, positive = activation, most hits filed as activators; note: % of control where 0% means no effect; nearly all actives have a fitted effect of over 45% in size
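H1299 (p53-null), stable ts p53-A138V + BP100-Luc; 1000 cells/well, Opti-MEM/10% FBS; cpd 4 pt, 1:5; 24 h, 37 deg C, 5% CO2; detection reagent 10 min RT; luminescence.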
ELG1 genotox: induces genotoxicity in HEK293T cells with luciferase-tagged ELG1; HEK293T ELG1-luciferase reporter, luminescence, 16 h; Potency, µM (series often up to 46 µM), inactives show at the highest dose activity change, positive = activation, hits mostly activators; actives 1.3% (n = 330,000); AID 504466; note: % of control where 0% means no effect; nearly all actives have a fitted effect of over 60% in size
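Reporter readout depends on ELG1 protein level, which increases with genetic stress. After 16 hr compound exposure at 37 °C, luciferase activity was quantified using ONE-Glo.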
SMN2 splice up: enhancers of SMN2 splice variant expression; AID 1458; actives 2.8% (n = 210,000); Potency, µM (top dose mostly 46.1 µM), for the others: top-dose activity change, positive = activation, hits mostly activators; HEK293 SMN2-luciferase splicing reporter, luminescence, 30-36 h; note: % of control where 0% means no effect; nearly all actives have a fitted effect of over 55% in size
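HEK293 cells carry an SMN2 […]–luciferase reporter in which exon 7 inclusion puts luciferase in frame. Cells were plated 10-12 h before compound addition, then incubated 30-36 h at 37C. ONE-Glo luminescence was read; sodium butyrate at 4.5 mM final served as control.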
Numbers without * were called inactive; ? = inconclusive; · = no result shown; [ ] = remark or other dose. Calls come from the whole dose curve; as a rule, active = well fitted curve in the direction sought with a large enough effect; inconclusive = small, poorly fitted or top-dose-only effect, or another doubt; inactive = no such curve, though single readings can be large; an effect the other way counts as inactive or inconclusive. Potency is the fitted concentration of half-maximal effect.

SMILES | Rab9 prom act | NPC1 promoter act | FLuc counter | p53 reactivation | ELG1 genotox | SMN2 splice up
Brc1ccc(-c2nnc(-c3ccccc3Br)o2)cc1 | 0.71µM* | 1.1µM* | 1.3µM* | 11% | 2.9µM* | 14µM*
Cc1ccc(-n2cc(CNCCN3CCOC3=O)c(-c3ccc(F)cc3)n2)cc1 | 14% | -2% | 7.6µM* | -5% | 0% | ·
c1ccc(-c2csc(N3CCOCC3)n2)cc1 | ? | ? | 15µM* | ? | 6.3µM* | 11µM*
CC(C)(C)C(=O)Nc1ccc(C(=O)OC2CCCCC2)cc1 | 1.4µM* | 1.4µM* | 4.3µM* | ? | ? | 35µM*
COc1ccc(OC)c(/C(C)=N/Nc2ccc(C(=O)O)cc2)c1 | 14% | 3% | -2% | 6% | ? | ·
c1ccc(-c2nc(NCc3ccco3)c3ccccc3n2)nc1 | 3% | -1% | -2% | -37% | -10% | -10%
COc1ccc(-n2ncc3c(N4CCN(c5cccc(C)c5C)CC4)ncnc32)cc1 | -1% | -10% | 0% | 3% | 1% | ·
Cc1ccc(C(=O)O/N=C(\N)c2ccc(Br)cc2)cc1C | 18% | 13% | ? | 28% | 16µM* | -11%
O=C(O)COc1ccc(NC(=O)c2ccc3c(c2)C(=O)N(Cc2ccccc2)C3=O)cc1 | -5% | -1% | 17µM* | 28% | -1% | ·
Cc1cc2ncc(C(=O)N=CN(C)C)cn2n1 | 0% | -1% | -1% | -4% | 12% | -3%
O=C(CSCCO)Nc1ccc(C2CCCCC2)cc1 | -6% | -5% | 12µM* | 12% | ? | -12%
CCOC(=O)c1sc(N2C(=O)c3oc4ccc(C)cc4c(=O)c3C2c2ccccc2F)nc1C (centres undefined) | · | · | 2% | · | · | 8%
CC1(C)NC(=O)N(CCCCOc2ccc3ccccc3c2Cl)C1=O | 16% | ? | 21µM* | 12% | ? | -12%
COc1ccc(C(=O)O/N=C2\CCCc3nonc32)cc1 | -3% | -6% | 0% | 10% | 7% | 2%
CCN(CC)c1ccc(/C=N/NC(=O)c2cc(C)nc3ccccc23)cc1 | -5% | 2% | ? | -1% | 13% | ·
S=C(c1ccc(N2CCOCC2)cc1)N1CCOCC1 | -6% | 4% | 6% | -15% | -2% | 10%
COc1ccc2nc(NC(=O)Nc3ccccc3OC)sc2c1 | 0.63µM* | ? | 0.95µM* | ? | ? | ·
Cc1ccc(NC(=O)c2cc(-c3ccco3)on2)cc1 | -1% | -1% | 2.1µM* | ? | ? | -7%
COC(=O)Cn1c(O)c(N=NC(=O)c2ccc3c(c2)OCO3)c2ccccc21 | 30% | ? | 0.95µM* | 4% | 9% | ·
O=C(O)c1cccc(Nc2ncnc3c2cnn3-c2ccccc2)c1 | 3.2µM* | 1.3µM* | 2.1µM* | ? | ? | 13µM*
O=C(O)c1ccccc1NS(=O)(=O)c1cccc(C(F)(F)F)c1 | -3% | -3% | 1% | -7% | -4% | 24%
Cc1cccn2cc(-c3cccc(NC(=O)c4cccs4)c3)nc12 | 24% | 13% | 4.8µM* | 5% | 5% | 18%
Cc1ccc(S(=O)(=O)N(C)C)cc1NC(=O)COc1ccccc1C(=O)Nc1ccccc1 | 1% | 1% | -2% | -7% | -39% | ·
COc1ccc(C)cc1NC(=O)c1ccc(NS(=O)(=O)c2cccs2)cc1 | -1% | 0% | 2% | -5% | 4% | ·
Nc1nc(-c2ccccc2)cn1/N=C/c1ccccc1 | 0% | -9% | 15µM* | 14% | ? | ·
SMILES | Rab9 prom act | NPC1 promoter act | FLuc counter | p53 reactivation | ELG1 genotox | SMN2 splice up
COc1ccccc1CNC(=O)C1CCN(S(=O)(=O)c2c(C)noc2/C=C/c2c(C)cc(C)cc2C)CC1 | · | · | 0% | · | · | ·
CC1CCCCC12NC(=O)N(CC(=O)Nc1ccc3[nH]c(=O)[nH]c3c1)C2=O (centres undefined) | -4% | -3% | 3% | 3% | -2% | ·
CN(Cc1ccon1)Cc1cn(C)nc1-c1cccc(Cl)c1 | ? | ? | 5.4µM* | 0% | ? | ·
Cc1ccc(S(=O)(=O)Nn2c(O)c(C=C3N=c4ccccc4=N3)sc2=S)cc1 | 2% | 0% | 17µM* | 10% | -3% | ·
Cn1cc(C(=O)Nc2ccc3c(c2)CCC3)cn1 | 30% | 23% | 21µM* | 15% | ? | ·
CCCc1nn(C)c(C(=O)Nc2ccc(Cl)cc2)c1Cl | 10% | 11% | -10% | 18% | -4% | -12%
O=C(O)c1csc(-c2ccccc2)n1 | -1% | -2% | 4% | -3% | 0% | ·
CC(=O)Nc1ccc(SCc2ncc(-c3ccccc3)o2)cc1 | 0.71µM* | 1.4µM* | 13µM* | ? | ? | ·
CCOC(=O)c1c(C)n(-c2ccccc2)c2ccc(OC(=O)c3ccccc3)cc12 | · | · | -8% | · | · | -33%
CCc1ccc(/C=N/NC(=O)c2c[nH]c3ccccc23)s1 | 1.3µM* | 2µM* | 6µM* | 22% | ? | 6.3µM*
COc1cc(/C=N/N=C2/C(=O)Nc3ccccc32)ccc1O | -1% | 21% | 6.7µM* | 12% | ? | -10%[1.84 µM]
CCc1ccccc1NC(=O)c1cccc(NC(=O)/C=C/c2ccco2)c1 | ? | 1% | 3µM* | ? | -2% | 11%
Cc1cccc(C)c1NC(=S)N/N=C/c1ccc(C(=O)O)cc1 | 0% | -7% | -4% | 3% | 2% | ·
CN(C)C(=O)N1CCN(c2nc(-c3ccccc3)cs2)CC1 | 1.1µM* | 2.2µM* | 3µM* | · | ? | ·
COc1ccccc1C(=O)Oc1ccc2c(c1)O/C(=C\c1ccncc1)C2=O | -4% | -2% | ? | 1% | 2% | 12%
Clc1ccccc1OCCn1cnc2ccccc21 | ? | 27% | 17µM* | 17% | ? | -19%
CCOc1ccc(C(=O)Nc2ncccc2Cl)cc1 | ? | ? | 15µM* | 15% | ? | ·
CC(C)(C)N(Cc1ccccc1)C(=O)COC(=O)C1CC1 | · | · | · | 2% | 2% | ·
COc1cc2ccccc2cc1C(=O)Nc1sc2c(c1C(N)=O)CCN(C(C)C)C2 | -6% | -7% | 9.5µM* | 25% | -1% | ·
COC(=O)C[C@H]1c2ccccc2C2=C(C[C@@H](C)[C@H]3C(=O)NC(=O)[C@@H]23)N1C(=O)OC | · | · | · | · | · | 9%[9.22 µM]
CCc1ccc(CNC(=O)c2ccc(NC(=O)N3CC(C)Sc4ccccc43)cc2)cc1 (centres undefined) | · | · | 2% | · | · | 2%
COc1ccc(CC(=O)Nc2ccc(/C(C)=N/NC(=O)c3ccc(OC)cc3OC)cc2)cc1 | 0% | 0% | 3% | 14% | 4% | ·
CCOC(=O)c1ccc(N2C(=O)c3n[nH]c(-c4cccs4)c3C2c2ccc(C(C)(C)C)cc2)cc1 (centres undefined) | · | · | -4% | · | · | 5%
O=C(O)C(C(=O)/C=C/c1ccco1)=C1SCCS1 | -4% | 14% | ? | 28% | 7% | -58%

Bioassay records from PubChem.
